This passage reports growth inhibition results from PubChem BioAssay (NCI).

Experiment [1] is described as follows: NCI Yeast Anticancer Drug Screen. Data for the rad50 strain (AID 155).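 Further: 0% = growth of vehicle-only cultures of the same strain.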 Particulars: S. cerevisiae rad50 strain growth inhibition; at 50.0 µM; active compounds read high. The gist of the method: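 Yeast carrying a defined DNA repair defect were exposed to test compounds, and growth was compared with vehicle-treated controls to give percent inhibition.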
The nature of experiment [2]: NCI Yeast Anticancer Drug Screen. Data for the mec2-1 strain (AID 157). Particulars: S. cerevisiae mec2-1 strain, at 50.0 µM, active compounds read high. The gist of the method:
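Vehicle-treated cultures served as reference for growth inhibition of compound-exposed mec2-1 yeast.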

Experiment [3] in a line: NCI Yeast Anticancer Drug Screen. Data for the sgs1 mgt1 strain (AID 161).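 Further: 0% = growth of cultures given vehicle only.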 Particulars: S. cerevisiae sgs1 mgt1 strain, at 50.0 µM, active compounds read high. Put shortly: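 Genetically altered yeast, compound exposure, growth inhibition relative to vehicle.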
Experiment [4] in a line: NCI Yeast Anticancer Drug Screen. Data for the cln2 rad14 strain (AID 165).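 Further: 0% = growth equal to vehicle treated cultures.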 Particulars: S. cerevisiae cln2 rad14 strain, at 50.0 µM, active compounds read high. Put shortly: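 Each compound was tested on cln2 rad14 yeast. Inhibition of growth was calculated against vehicle-exposed controls.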
The nature of experiment [5]: NCI Yeast Anticancer Drug Screen. Data for the bub3 strain (AID 167). Particulars: S. cerevisiae bub3 mutant strain, at 50.0 µM, active compounds read high. The gist of the method:
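Compounds were applied to a genetically altered yeast strain carrying a cell-cycle control defect. Growth inhibition was scored against vehicle-treated controls.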

Experiment [6] is described as follows: NCI Yeast Anticancer Drug Screen. Data for the mlh1 rad18 strain (AID 175). Particulars: S. cerevisiae mlh1 rad18 strain growth inhibition; at 50.0 µM; active compounds read high. Put shortly:
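Vehicle-treated cultures served as the reference for growth inhibition in a yeast strain carrying DNA damage repair alterations exposed to each compound.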

The panel holds about 79,000 compounds, 15% with a hit somewhere; the sample as a whole holds those more often. Unmarked numbers belong to inactive results. Active and inactive are the calls of the source. No stated cut-off is given here; in the data, active means growth inhibition above about 70%; inactive means the rest.

Turning to `C=C1N(c2cc(OC)c(OC)c(OC)c2)C(=O)OC12CCCCC2`, the growth inhibition in experiment [1] was -4.05%; in experiment [2], 5.4%; in experiment [3], 0.2%; in experiment [4], 38.7%; in experiment [5] it was -0.3%; in experiment [6], 1.4%.

`COc1ccc(O)c2c(=O)ccccc12`: the growth inhibition in experiment [1] is 8.5%; in experiment [2], 7.15%; in experiment [3], -3%; in experiment [4], -13.8%; in experiment [5], 5.4%; in experiment [6], 5.55%.

In the case of `O=C(O)CS(=O)(=O)O`, the growth inhibition in experiment [1] is 11.2%; in experiment [2], 0.45%; in experiment [3], -4.3%; in experiment [4] it was 5.3%; in experiment [5] it was 0.75%; in experiment [6], 5.55%.

With `Nc1ccc(I)cc1`, the growth inhibition is -10.8% in experiment [1]; -4.05% in experiment [2]; -34.6% in experiment [3]; -20.8% in experiment [4]; -23.2% in experiment [5]; -22.1% in experiment [6].

For the compound `CCC(=O)NN1C(=O)c2ccccc2C1=O`, the growth inhibition is -13.8% in experiment [1]; -15.4% in experiment [2]; -23.4% in experiment [3]; -13.2% in experiment [4]; -16.5% in experiment [5]; -10.2% in experiment [6].

In the case of `C[N+](C)=c1ccc2nc3ccc(N)cc3sc-2c1`, the growth inhibition in experiment [1] was -84.8%; in experiment [2], -59.5%; in experiment [3], -43.6%; in experiment [4] it was -66.7%; in experiment [5] it was -79.8%; in experiment [6], -76.8%.

With `COc1cc(NC(=O)Nc2cccc(C(C)=O)c2)c(OC)cc1Cl`, the growth inhibition in experiment [1] is -10.5%; in experiment [2], 11%; in experiment [3] it was 0.75%; in experiment [4], -14.4%; in experiment [5] it was 6.35%; in experiment [6], -9.15%.

For `Clc1cccc(-c2sc(-c3cccs3)cc2Cc2cccs2)c1`, the growth inhibition in experiment [1] is -42.8%; in experiment [2] it was -39.8%; in experiment [3], -29.4%; in experiment [4], 2.2%; in experiment [5], -9.2%; in experiment [6] it was -14.5%.

`CCCCCCCCCC(C)=O`: the growth inhibition in experiment [1] is -9.8%; in experiment [2] it was -4.4%; in experiment [3], -16%; in experiment [4], -17.9%; in experiment [5], 4.45%; in experiment [6], -12.2%.

Consider `CC(C)(C)c1ccc(OCC(=O)O)cc1`, for which the growth inhibition in experiment [1] is -17.3%; in experiment [2], -12%; in experiment [3] it was -7.2%; in experiment [4] it was -17.4%; in experiment [5], -8.4%; in experiment [6] it was -6.6%.

On to `O=C1c2ccccc2C(=O)N1OCc1csc(-c2ccccc2)n1`, for which the growth inhibition in experiment [1] is 5.5%; in experiment [2], 6.25%; in experiment [3] it was -4.2%; in experiment [4], 5.25%; in experiment [5], 0.95%; in experiment [6] it was 27.4%.

On to `CC1SC2(C(=O)N(CN3CCCCC3)c3ccccc32)N(c2ccccc2)C1=O` (stereo unspecified), for which the growth inhibition in experiment [1] is 15.4%; in experiment [2] it was -0.45%; in experiment [3] it was -30.9%; in experiment [4], -0.8%; in experiment [5], 3.9%; in experiment [6] it was -0.1%.

`CSc1nc(-c2ccc(Cl)cc2)c(C#N)c(=O)n1C1OC(COC(C)=O)C(OC(C)=O)C(OC(C)=O)C1OC(C)=O` (stereo unspecified): the growth inhibition is -0.55% in experiment [1]; -5.75% in experiment [2]; 16.6% in experiment [3]; 21.2% in experiment [4]; -36% in experiment [5]; 23.2% in experiment [6].

In the case of `[O-][n+]1ccncc1Cl`, the growth inhibition in experiment [1] was -1.15%; in experiment [2], -0.65%; in experiment [3], -2.75%; in experiment [4], 0.55%; in experiment [5] it was 18.6%; in experiment [6], 7.05%.

For the compound `CCCC1(C)OCC(C)([N+](=O)[O-])CO1` (stereo unspecified), the growth inhibition in experiment [1] was -26%; in experiment [2], -11.2%; in experiment [3] it was -3.25%; in experiment [4], -22.4%; in experiment [5], -24%; in experiment [6], 10.8%.

In the case of `C=C1SC(=Nc2ccc(Cl)cc2)N(c2nc(Cl)nc(Cl)n2)C12CCCCC2`, the growth inhibition is -16.4% in experiment [1]; -21.1% in experiment [2]; 19.4% in experiment [3]; 14% in experiment [4]; 10.2% in experiment [5]; 20.6% in experiment [6].

Regarding `O=[N+]([O-])c1ccc(/C=C/[P+](c2ccccc2)(c2ccccc2)c2ccccc2)o1`, the growth inhibition in experiment [1] was 94.2% (active); in experiment [2] it was 97.5% (active); in experiment [3], 89.5% (active); in experiment [4], 83.5% (active); in experiment [5], 95.8% (active); in experiment [6], 93.7% (active).

As to `S=C=Nc1ccc(CSc2nc3ccccc3[nH]2)cc1`, the growth inhibition in experiment [1] is 0.8%; in experiment [2], -9.25%; in experiment [3], 12.8%; in experiment [4], 2.4%; in experiment [5] it was 9.4%; in experiment [6], -11.2%.

Regarding `CCN(CC)CCn1ncc2ccc3c(c(=O)c4cccnc4n3CCN(CC)CC)c21`, the growth inhibition in experiment [1] was 9%; in experiment [2], 16.8%; in experiment [3], 13.2%; in experiment [4], 27.8%; in experiment [5] it was 11.6%; in experiment [6], 10.9%.

As for `O=C(Nc1nc2ccccc2n1Cc1ccc(Cl)cc1)C(=O)NC12CC3CC(CC(C3)C1)C2`, the growth inhibition was -9% in experiment [1]; -24.5% in experiment [2]; 1% in experiment [3]; -0.6% in experiment [4]; 6.8% in experiment [5]; -8.6% in experiment [6].

Regarding `C[N+](C)(CCOc1ccccc1)Cc1ccccc1`, the growth inhibition in experiment [1] is 55%; in experiment [2], 25.8%; in experiment [3], 39.3%; in experiment [4], 26.8%; in experiment [5], 48%; in experiment [6] it was 31.5%.
